Screening data: PubChem BioAssay, The Scripps Research Institute Molecular Screening Center
PPARg SRC-1 ag = agonists of human PPARgamma SRC-1 coactivator recruitment; P37231; PPARgamma-SRC-1 coactivator recruitment biochemical assay; activation, % at 8 µM; 200,000 compounds, 0.41% hits; in the data active = activation above about 19%;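 note: 0% = DMSO and 100% = reference agonist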
Target sequence (P37231 whole entry, looked up): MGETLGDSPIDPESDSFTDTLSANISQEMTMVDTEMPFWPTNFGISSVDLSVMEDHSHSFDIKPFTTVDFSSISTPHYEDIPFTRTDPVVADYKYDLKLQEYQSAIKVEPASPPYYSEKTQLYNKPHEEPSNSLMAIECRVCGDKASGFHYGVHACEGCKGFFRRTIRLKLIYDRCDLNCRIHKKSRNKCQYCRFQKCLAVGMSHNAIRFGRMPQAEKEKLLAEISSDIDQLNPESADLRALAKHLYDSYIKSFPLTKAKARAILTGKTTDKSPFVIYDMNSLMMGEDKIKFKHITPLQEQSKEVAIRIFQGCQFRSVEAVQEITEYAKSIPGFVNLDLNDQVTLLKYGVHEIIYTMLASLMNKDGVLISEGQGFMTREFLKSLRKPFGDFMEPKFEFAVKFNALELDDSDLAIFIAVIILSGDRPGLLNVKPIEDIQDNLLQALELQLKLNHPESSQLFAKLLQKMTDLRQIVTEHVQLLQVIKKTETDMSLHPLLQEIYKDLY
SRC1 TRFRET art = flags TR-FRET format artefacts in PPARgamma SRC-1 recruitment agonist screen. TR-FRET detection artefact counter-screen, emission ratio; hits give high values. TR-FRET ratio at 8 µM. 99,000 compounds, 0.34% hits. AID 1051; in the data active = TR-FRET ratio above about 2300
PPARg SRC-3 ag = promotes SRC-3 coactivator recruitment by human PPARgamma | biochemical PPARgamma/SRC-3 coactivator recruitment assay | P37231 | AID 731 | activation, % at 8 µM | 200,000 compounds, 0.26% hits; in the data active = activation above about 23%;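 note: 0% = DMSO and 100% = reference agonist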
SRC2 TRFRET art = flags TR-FRET format artefacts in PPARgamma SRC-2 recruitment agonist screen. TR-FRET artefact counter-screen; hits give high values. TR-FRET ratio at 8 µM. 200,000 compounds, 0.4% hits
PPARg SRC2 recr = PPARgamma-driven SRC-2 recruitment agonism. PPARgamma LBD-SRC-2 recruitment, biochemical. AID 1032. activation, % at 8 µM. 200,000 compounds, 0.34% hits; in the data active = activation above about 22%;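 note: 0% = vehicle and 100% = reference agonist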
SRC3 TRFRET art = TR-FRET artefact, counter-screen to PPARgamma/SRC-3 agonist assay; PPARgamma/SRC-3 format; hits give high values; TR-FRET ratio at 8 µM; 99,000 compounds, 0.39% hits; AID 1048
PPARg SRC2 conf = human PPARgamma SRC-2 recruitment agonism, confirmation; activation, % at 8 µM; biochemical SRC-2 recruitment by PPARgamma; shares compounds with PPARg SRC-3 ag; 790 compounds, 52% hits; in the data active = activation above about 22%;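 note: 0% = vehicle alone and 100% = reference agonist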
PPARg SRC1 conf = human PPARgamma SRC-1 recruitment agonism, confirmation; shares compounds with PPARg SRC-3 ag; activation, % at 8 µM; 790 compounds, 43% hits; PPARgamma–SRC-1 coactivator recruitment biochemical assay; in the data active = activation above about 20%;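 note: 0% = vehicle wells and 100% = reference agonist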
PPARg SRC3 ag = confirmation of agonists of SRC-3 recruitment by human PPARgamma. biochemical PPARgamma-SRC-3 coactivator recruitment, agonist mode. activation, % at 8 µM. shares compounds with PPARg SRC-3 ag. 790 compounds, 29% hits; in the data active = activation above about 24%;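 note: 0% = vehicle wells and 100% = reference agonist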
* = called active by the depositor; x = not tested or not shown. An excerpt weighted towards active compounds, which were near 0.84% of everything screened. Cut-off read from the data, not from the text of the source, unless noted: active = TR-FRET ratio above about 2000; inactive = the rest.

SMILES	PPARg SRC-1 ag	SRC1 TRFRET art	PPARg SRC-3 ag	SRC2 TRFRET art	PPARg SRC2 recr	SRC3 TRFRET art	PPARg SRC2 conf	PPARg SRC1 conf	PPARg SRC3 ag
O=C(O)C1CCC(Cn2c(SCc3cc(=O)n4ccccc4n3)nc3ccsc3c2=O)CC1 (stereo unspecified)	9.6	1763	1.2	1680	-2.5	1691	x	x	x
N#Cc1c(Cl)nc(SCc2ccccc2)nc1-c1ccccc1	59.4*	x	70.0*	2883*	67.1*	x	80.3*	65.0*	54.2*
C=CCn1c(NS(=O)(=O)c2ccccc2)c(S(=O)(=O)c2ccc(C)cc2)c2nc3ccccc3nc21	38.8*	1803	47.7*	1450	24.4*	1561	4.1	6.9	10.1
CCc1cc(=O)oc2cc(C)cc(O)c12	37.0*	x	50.0*	2296*	41.6*	x	40.2*	27.3*	27.2*
CN(C)c1ccc(/C=C/c2ccncc2)cc1	-3.9	x	10.4	1455	2.8	x	x	x	x
Cc1ccc(NS(=O)(=O)c2ccc(OCC(=O)NCC3CCCO3)cc2)cc1 (stereo unspecified)	5.1	1588	-1.6	1504	-0.6	1494	x	x	x
Cc1cc(Sc2nc(N(C)C)nc(N(C)C)n2)nc(Cl)n1	4.9	1690	3.0	1707	15.0	1738	x	x	x
O=C1CCCN1CCCNC(=S)Nc1ccc(F)cc1	-4.7	1772	-1.6	1370	0.3	1493	x	x	x
COc1ccc2[nH]c3c(=S)nc[nH]c3c2c1	26.4*	2593*	23.2*	2492*	33.6*	2527*	16.2	8.3	12.2
CC(=O)N1CCN(c2ccc(Nc3ncnc4c3oc3ccccc34)cc2)CC1	15.0	x	13.2	1766	23.2*	x	1.7	3.0	2.3
O=C(Cc1sc(-c2ccccc2Cl)nc1-c1ccccc1)Nc1ccc(F)cc1	29.4*	x	12.8	2292*	15.0	x	17.6	7.5	6.6
Cc1ccc(NC(=O)CSc2nnc(-c3ccc(S(=O)(=O)N4CCCC4)cc3)o2)cc1C	20.9*	x	0.8	1464	-11.1	x	x	x	x
CCn1c(=O)n(CCOC)c(=O)c2c3c(sc21)CCCC3	4.7	x	-2.8	1709	2.8	x	x	x	x
Brc1cc(Br)c2nc(-c3cccs3)ccc2c1	23.3*	x	51.8*	2365*	45.5*	x	36.5*	23.6*	23.6
CCn1c(=O)c(=O)[nH]c2cc(C(=O)Nc3ccc(S(=O)(=O)N4CCCC4)cc3)ccc21	12.8	x	26.2*	1683	10.5	x	2.8	4.7	3.5
Cc1cc(=S)c2cccc(C)c2[nH]1	16.5	2464*	20.2	2155*	22.2*	2209*	1.7	2.8	2.1
CCN(CC)c1ccc(/C=C2/C(=O)ON=C2C)cc1	18.0	2156	25.9*	1519	11.4	1737	15.2	10.8	14.1
O=C(O)c1cn(-c2ccc(N3CCCC3)c(F)c2)c2c(F)c(F)c(F)cc2c1=O	67.3*	4223*	38.1*	3278*	67.8*	3524*	-4.9	-4.0	3.7
CSc1nc2sccc2c(=O)[nH]1	-3.4	1900	1.0	1538	-1.6	1619	x	x	x
CCCc1cc(=O)oc2cc(C)cc(O)c12	18.7	x	27.1*	2043*	27.6*	x	20.9	13.5	14.2
CC(C)(C)OC(=O)N1CCN(C(=O)Nc2ccc3c(c2)OCCO3)CC1	0.7	1633	5.3	1548	0.7	1470	x	x	x
O=C(Cc1cccc2ccccc12)Nc1ccc(-c2cc3ccccc3oc2=O)cc1	24.4*	x	10.8	2296*	7.7	x	23.9*	17.9	10.1
CN(C)c1ccc(/C=C/c2ccc3c4ccccc4ccc3[n+]2-c2ccccc2)cc1	47.3*	2287	27.7*	2446*	49.0*	2137*	30.5*	20.4*	23.0
COc1cc(Cl)c(C)cc1NC(=O)CNC(=O)Cn1cnc2ccccc2c1=O	-3.1	x	-1.7	1488	-0.3	x	x	x	x
